# Compound activity deposited in PubChem BioAssay by National Center for Advancing Translational Sciences (NCATS).
# An excerpt weighted towards active compounds, which were near 7.2% of everything screened.
# MARV entry inh = Marburg virus entry inhibition | Potency, µM (doses to about 37.8 µM), without a hit: top-dose activity change, negative = inhibition, hits mostly inhibitors | 300,000 compounds, 1.8% hits | Marburg virus pseudotyped entry inhibition, cell reporter; calls by dose curve; tested in HEK293 cells
# LASV entry inh = blocks Lassa virus binding to or entry into cells; Lassa virus pseudotype entry inhibition, cell reporter; Potency, µM (titrated, usually from 37.9 µM), without a hit: top-dose activity change, negative = inhibition, hits mostly inhibitors; 300,000 compounds, 1.2% hits; AID 540256; calls by dose curve; tested in HEK293 cells; further: nearly all actives have a fitted effect of over 50% in size
# RE007 growth inh = less growth of the S. pombe RE007 Vpr strain; 360,000 compounds, 0.21% hits; Potency, µM (titrated, usually from 92.2 µM), inactives show top-dose activity change, negative = less growth, usual class: inhibitors; S. pombe RE007 Vpr strain, BacTiter-Glo ATP luminescence, 24 h; active means well fitted falling curve with a large enough effect; inconclusive means small, poorly fitted or top-dose-only effect; inactive means no such curve, though single readings can be large or run the other way; further: nearly all actives have a fitted effect of over 50% in size
#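 Fission yeast strain RE007, carrying one chromosomally integrated HIV-1 vpr copy, was seeded at OD 0.01 in PMG+AL medium with 23 nL pinned compound. After 24 h at 30 °C and 99% humidity, viability was read by BacTiter-Glo luminescence.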
# FMDV antiviral = foot and mouth disease virus antiviral activity; FMDV antiviral cell-based qHTS; Potency, µM (titrated, usually from 57.9 µM), inactives show at the top dose activity change, negative = inhibition, usual class: inhibitors; AID 1159524; 410,000 compounds, 1.2% hits; calls by dose curve; tested in HEK293T cells; further: read-out not given here; nearly all actives have a fitted effect of over 45% in size
# Sm TGR block = S. mansoni TGR enzyme inhibition; Q962Y6; purified TGR, DTNB reduction, TNB absorbance 405 nm; Potency, µM (top dose mostly 114 µM), without a hit: at the highest dose activity change, negative = inhibition, hits mostly inhibitors; 360,000 compounds, 3% hits; further: nearly all actives have a fitted effect of over 60% in size
#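 First, TGR (20 nM dispensed) and NADPH were mixed with compound. Second, a 15 min room-temperature incubation followed. Third, further NADPH and then DTNB were added to start the reaction. Finally, TNB absorbance was monitored kinetically.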
# HCV inhibitor = HCV inhibition; Huh7.5.1 HCVcc-Cre infection, luciferase reporter, 44 h; Potency, µM (highest dose often 41.8 µM), for the others: at the highest dose activity change, negative = inhibition, hits mostly inhibitors; 340,000 compounds, 3.4% hits
#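 HCVcc-Cre virus at an moi near 0.5 was added right after compound to cells cultured 4 h from seeding (1,000 cells/well). Luciferase activity was determined 44 h later, 15 min after substrate addition at RT.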
# An asterisk follows results filed as active; u = inconclusive; x = no result given; ! = a repeat was not active; [ ] = dose if it differs, or a comment. Unless noted, the call rests on the fitted dose curve; in most records, active means well fitted curve in the direction sought with a large enough effect; inconclusive means small, poorly fitted or top-dose-only effect, or another doubt; inactive means no such curve, though single readings can be large; an effect the other way counts as inactive or inconclusive. On the % scale 0 is the no-effect control and ±100 the full control effect; potency means the concentration at half of the fitted maximal effect.
SMILES,MARV entry inh,LASV entry inh,RE007 growth inh,FMDV antiviral,Sm TGR block,HCV inhibitor
COc1ccccc1CN1CCN(Cc2ccc(Cl)cc2)CC1,11.2µM*,0.7%[46.1 µM],2.7%,-26.1%,-5.4%,-5.9%
Cc1cccc(-c2nc(C#N)c(N3CCCCCC3)o2)c1,13.9%,-1.5%,8.2%,x,-16.7%,25.1µM*
C[C@@H](C(=O)NCc1c(F)cccc1Cl)N1C(=O)N2CCc3c([nH]c4ccccc34)[C@@]2(C)C1=O,x,x,9.6%,u,3.1%,11.2µM*
CC1CC=C2C(C#N)=C(N)C(C#N)(C#N)C(c3cccs3)C2C1 (stereo unspecified),0.1%,13.1%,0.0%,u,50.1µM*,-27.2%
Cc1ccc(-n2ncc3c(N4CCCCCC4)ncnc32)cc1C,x,22.0%[46.1 µM],x,56.2µM*,4.6%,x
CN(C)c1ccc(/C=N/N=C/c2ccccc2O)cc1,5.62µM*,u,2.0%,-61.9%,6.0%,13.6%
CCCC(=O)NC(c1ccc(OC)cc1)c1ccc2cccnc2c1O (stereo unspecified),u,u,-29.4%,-11.6%,-12.3%,3.16µM*
Cc1cccc(C)c1Nc1c(-c2ccc(O)cc2)nc2sccn12,-13.7%[46.1 µM],-5.4%[46.1 µM],x,0.0%,-33.0%,x
COc1cccc(N2CCN(c3ncnc4c3cnn4-c3ccc(C)cc3C)CC2)c1,-3.7%,x,-4.9%,3.98µM*,-1.4%,3.55µM*
CC1CC(N(C(=O)c2ccco2)c2ccccc2)c2ccccc2N1C(=O)c1ccco1 (stereo unspecified),u,-24.7%,14.9%,-1.2%,-13.7%,-2.3%
COC(=O)/C=C/c1ccc2c(c1)S(=O)(=O)N(Cc1ccc(OC)cc1)[C@H]2CC(=O)OC,x,x,-6.2%,2.2%,x,21.3%
CCCCN(C)CCNC(=O)c1cn(C)c(=O)c2c1c1ccccc1n2C,11.2µM*,-9.5%[46.1 µM],-6.4%,-10.2%,44.7µM*,-13.3%
Cc1sc2ncnc(NC3CCN(Cc4ccccc4)CC3)c2c1C,u,u,-19.4%,u,-1.1%,1µM*
Cc1ccc(N2C(=O)CSC23C(=O)N(CC(=O)NCCc2ccccc2)c2ccccc23)cc1C (stereo unspecified),x,-21.4%[46.1 µM],x,1.4%,9.5%,x
Cc1cccc(Nc2nnc(SCC(=O)NC3CCCc4ccccc43)s2)c1C (stereo unspecified),u,u,-8.6%,39.8µM*,-7.3%,u
CCCCCCCCNc1ncnc2ccccc12,u,u,u,0.0%,-31.9%,0.794µM*
CCCC(=O)NC(c1cccs1)c1cc([N+](=O)[O-])c2cccnc2c1O (stereo unspecified),u,u,0.2%,-0.1%,-19.0%,u
O=C(c1cnccn1)N1CCC2(CC1)CN(c1ncccn1)C2,x,x,x,-8.6%,x,x
CC(=O)Nc1ccc(NS(=O)(=O)c2ccc3[nH]c4c(c3c2)CCCCC4)cc1,x,3.7%[46.1 µM],x,24.1%,-0.1%,x
COCCn1c(C)cc(O)c(C(c2ccccc2)N2CCC(C)CC2)c1=O (stereo unspecified),x,0.2%[46.1 µM],x,-9.8%,22.4µM*,x
COc1ccccc1CN1CCOc2ccc(C(C)(O)CN(C)C)cc2C1 (stereo unspecified),x,x,x,-17.5%,x,x
COC(=O)c1sc(C(=O)OC)c(C(=O)OC)c1C(=O)OC,u,12.1%,0.0%,-9.2%,1.5%,4.7%
CC(=O)Nc1ccc2c(c1)n(C)c(=O)n2C,2.6%,26.3%,12.9%,17.1%,0.6%,20.2%
CCCOc1ccc(N2C(=O)C[C@@H](N(Cc3ccc(S(N)(=O)=O)cc3)C(=O)CC)C2=O)cc1,2.6%,x,x,x,x,x
CC[N+](CC)(CC)CCCCOc1ccc2c(c1)C(=O)c1cc(OCCCC[N+](CC)(CC)CC)ccc1-2,x,x,-27.5%,-6.8%,20µM*,u
SMILES,MARV entry inh,LASV entry inh,RE007 growth inh,FMDV antiviral,Sm TGR block,HCV inhibitor
CC1(C)C(=O)C=C[C@]2(C)C1CC(=O)[C@]1(C)C2CC[C@@]2(C)C(c3ccoc3)OC(=O)C3O[C@@]321 (stereo partly specified),x,x,x,17.8µM*,x,x
CCc1c(C)sc2c1CCN(C(=O)Nc1ccc(F)c(Cl)c1)C2c1ccc(F)cc1 (stereo unspecified),x,u,x,39.8µM*,-1.9%,x
CCOP(=O)(Cc1cc(C(C)=O)c(C)o1)OCC,x,x,1.1%,-64.2%,39.8µM*,15.7%
C[C@H](CO)N1C[C@H](C)[C@H](CN(C)S(=O)(=O)c2cccc(F)c2)Oc2ncc(-c3cccc(C(=O)N(C)C)c3)cc2C1=O,x,x,-22.3%,12.3%,x,x
Cc1ccc(Cl)cc1N1CCN(C(=O)c2cc3c(=O)n(C)c4ccccc4c3n2C)CC1,x,x,3.1%,8.91µM*,0.0%,20.4%
CCOP(=O)(Cc1ccc(C#N)o1)OCC,-0.7%[46.1 µM],10.9%,-6.2%,2.2%,-21.0%,-2.5%
CC(C)C(=O)NC(c1ccccc1)c1cc([N+](=O)[O-])c2cccnc2c1O (stereo unspecified),u,u,u,0.0%,-11.4%,u
Nc1c(Cl)ncnc1N/N=C/c1cccnc1,22.3%[14.2 µM],-6.9%,-3.0%,-7.6%,50.1µM*,8.9%
COC(=O)CC=C1c2ccc(OC)cc2[C@@H](OC)[C@@H]1C,3.5%[14.2 µM],u,x,x,x,x
COc1cc2[nH]c(=O)n(Cc3ccc(C(=O)N4CCN(c5cccc(C)c5C)CC4)cc3)c(=O)c2cc1OC,12.0%[46.1 µM],-2.0%[46.1 µM],x,-0.7%,-10.5%,x
Cn1c(=O)n(C)c2cc(NC(=O)CCl)ccc21,u,18.3µM*,4.0%,u,17.8µM*,u
CN1CCC(N(C)c2nc(-c3ccc([N+](=O)[O-])cc3)nc3ccccc23)CC1,11.2µM*,u,u,0.3%,3.6%,4.47µM*
Cc1noc(/C=C/c2ccco2)c1S(=O)(=O)N1CCC(C(=O)N(C)Cc2ccccc2)CC1,-7.0%,-8.2%,12.7%,-7.4%,12.6µM*,u
CCOC(=O)N1CCc2c(sc3c2c(=O)n(-c2ccc(Cl)cc2)c(=O)n3Cc2cccc(OC)c2)C1,-6.3%[46.1 µM],8.9%[46.1 µM],x,0.0%,-6.5%,x
CCN(CC)CCNc1nc(SC)nc2sc3c(c12)CCN(C)C3,7.08µM*,u,3.7%,-5.9%,4.4%,u
Cc1ccc(OC(C)C(=O)N2CCN(CCc3ccccn3)CC2)cc1C (stereo unspecified),14.6%[46.1 µM],-26.2%[46.1 µM],x,-15.6%,4.2%,x
Cc1cc(N2CCN(c3cccc(C)c3C)CC2)n2cnnc2n1,u,-29.1%[46.1 µM],x,u,-10.1%,x
CCn1c(=O)oc2cc(NC(=O)CCl)ccc21,u,u,20.7%,22.4µM*,39.8µM*,u
O=C(NC(c1ccccc1)c1c(O)ccc2ccccc12)c1ccccc1Cl (stereo unspecified),-27.6%,u,4.3%,u,2.1%,14.1µM*
O=C1c2ccccc2NC(c2ccco2)N1O (stereo unspecified),4.8%,10.8%,-1.0%,20.0%,50.1µM*,4.0%
Nc1c(Cl)ncnc1N/N=C/c1ccc2ccccc2n1,16.4µM*,u,u,-13.3%,-6.5%,3.98µM*
Cc1ccc(S(=O)(=O)c2nc(Nc3ccccc3N3CCOCC3)sc2Cl)cc1,u,0.2%,12.9%,-3.6%,-18.0%,10µM*
O=C(NCCNc1ccc([N+](=O)[O-])cc1)c1cccc(Br)c1,7.5%,-1.2%,-8.2%,-8.6%,0.0%,7.6%
O=C(CCNc1ccc(F)cc1)c1cccc([N+](=O)[O-])c1,11.3%,-12.4%,17.8µM*,15.3%,0.501µM*,-7.9%
